The list is not random: actives were taken first. Their share in the collection is about 19%.
DT40 TDP1 CPT: qHTS for Inhibitors of human tyrosyl-DNA phosphodiesterase 1 (TDP1): qHTS in cells in presence of CPT | chicken DT40 Tdp1-/-;hTDP1 cells + 20 nM CPT, ATP luminescence, 48 h | Potency, µM (titrated, usually from 46.2 µM), inactives show at the highest dose activity change, negative = growth inhibition, actives largely listed as inhibitors | hit rate 12% among 420,000 | AID 686979, 2013; also: potency is read from the fitted curve at half-maximal effect; nearly all actives have a fitted effect of over 55% in size
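Chicken DT40 Tdp1-/- cells stably complemented with human TDP1 were seeded at 400 cells/well in medium containing 20 nM camptothecin, exposed to pin-transferred compounds, and grown at 37 °C for at least 48 hr. Viability was read as ATP luminescence.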
TDP1 cell noCPT: qHTS for Inhibitors of human tyrosyl-DNA phosphodiesterase 1 (TDP1): qHTS in cells in absence of CPT; DT40 Tdp1-/- hTDP1 cells, no CPT, ATP luminescence, 48 h; Potency, µM (highest dose often 46.2 µM), for inactives: at the highest dose activity change, negative = growth inhibition, usual class: inhibitors; hit rate 15% among 420,000; also: potency is read from the fitted curve at half-maximal effect; nearly all actives have a fitted effect of over 55% in size
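Readout: luminescence from CellTiter-Glo after 30 min in the dark at RT. Cells: DT40 Tdp1-/- with stable hTDP1, 400/well. Exposure: compounds alone, ≥48 hr, 37 °C.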
IL1B secr inh: qHTS for Inhibitors of Inflammasome Signaling: IL-1-beta AlphaLISA Primary Screen | activity change, % at 57.5 µM | AID 743279, 2014 | THP-1 LPS/ATP IL-1B secretion, AlphaLISA, 16 h; hits give low values | hit rate 4.7% among 360,000; in the data active = activity change below about -50%; inconclusive = mostly about -30% to -49%
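Secreted IL-1B measured by AlphaLISA bead assay after 16 h compound exposure of THP-1 cells; compounds (final up to 57.5 uM) added 1 h before LPS (250 ng/mL) and ATP (1.25 mM) stimulation; lower signal means less secretion.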
HT1080 IDH1KD tx: qHTS for induction of synthetic lethality in tumor cells producing 2HG: qHTS for the HT-1080-IDH1KD cell line; hit rate 2% among 360,000; HT-1080 IDH1 knockdown viability, ATP luminescence, 48 h; Potency, µM (top dose mostly 46.1 µM), without a hit: top-dose activity, negative = toxicity, hits mostly cytotoxic; AID 686971, 2013;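 also: potency is read from the fitted curve at half-maximal effect; 0% = DMSO wells and -100% = cell-free medium wells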
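HT-1080-IDH1KD cells (IDH1 knocked down), 750/well in RPMI with 5% FBS, treated with compound 48 h at 37 degrees C. Viability by CellTiter-Glo luminescence, normalised to DMSO and no-cell wells; concentration-response curves classed.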
HT1080NT lethal: qHTS for induction of synthetic lethality in tumor cells producing 2HG: qHTS for the HT-1080-NT fibrosarcoma cell line | HT-1080-NT fibrosarcoma viability, CellTiter-Glo ATP luminescence, 48 h | Potency, µM (highest dose often 46.1 µM), for the others: at the highest dose activity, negative = less viability, most hits filed as cytotoxic | hit rate 1.6% among 360,000;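 also: NT is the 2HG producing partner of a matched IDH1 knockdown line; potency is read from the fitted curve at half-maximal effect; 0% = DMSO-treated cells and -100% = media-only wells without cells; nearly all actives have a fitted effect of over 55% in size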
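Read-out is CellTiter-Glo luminescence after 10 minutes at room temperature, following 48 hours' compound treatment of HT-1080-NT cells (750 cells/well, RPMI, 5% FBS, 37 degrees C).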
* = called active by the depositor; ? = inconclusive; nt = no result given; [ ] = dose if it differs, or a comment. Unless noted, calls follow the shape of the dose curve; as a rule, active = well fitted curve in the direction sought with a large enough effect; inconclusive = small, poorly fitted or top-dose-only effect, or another doubt; inactive = no such curve, though single readings can be large; an effect the other way counts as inactive or inconclusive. Unless noted, % is scaled to controls: 0 for no effect and ±100 for the full control effect.

SMILES	DT40 TDP1 CPT	TDP1 cell noCPT	IL1B secr inh	HT1080 IDH1KD tx	HT1080NT lethal
CCN(C(=O)Cn1c(C(=O)OC)cc2sccc21)c1cccc(C)c1	23µM*	?	nt	nt	nt
N#CCNC1CC(=O)N(c2ccc(F)cc2)C1=O (centres undefined)	4.6µM*	?	-15	7%	2%
CC(=O)C1=C(O)C(CSCc2ccccc2)N(C)C1=O (centres undefined)	-21%	?	17	-1%	2%
O=C(O)c1ccccc1NC(=O)C1CCN(S(=O)(=O)c2ccc3c(c2)OCCO3)CC1	8%	-25%	18	0%	1%
CSc1ccc(CNC(=O)C2CCC(=O)N(Cc3cccc(F)c3)C2)cc1 (centres undefined)	-16%	?	0	-3%	-1%
COc1ccccc1NS(=O)(=O)c1ccc2oc(SC(C)C(=O)N3CCNC3=O)nc2c1 (centres undefined)	15µM*	?	?	-18%	-7%
Cc1cc(C)c2[nH]c(=O)c(CN(CC3CCCO3)C(=S)Nc3ccccc3)cc2c1 (centres undefined)	?	?	16	11%	3%
O=C(Cn1cc(S(=O)(=O)Cc2ccccc2)c2ccccc21)Nc1ccccc1	-19%	-29%	8	0%	-17%
Cc1nc2ccc(C(=O)NCC3CCC4(CCN(Cc5cccnc5)CC4)O3)cc2nc1C (centres undefined)	-6%[9.04 µM]	-26%	nt	nt	nt
CCc1nc2ccccc2c(C(=O)Nc2cc(C)ccc2C)c1C	?	?	3	-1%	0%
O=C(Nc1ccccn1)c1cc(-c2ccc(Cl)s2)nc2ccccc12	?	?	12	-19%	-18%
Clc1ccc(-c2noc(CSc3nnc(-c4ccncc4)n3-c3ccccc3)n2)cc1	?	?	-56*	?	?
O=[N+]([O-])c1cccc(OCCN2CCC(Cc3ccccc3)CC2)c1	?	?	-66*	?	?
O=C(c1cc(COc2ccc(F)cc2F)on1)N1CCN(C2CCCC2)C(=O)C1	?	?	-4	2%	3%
CN(C)CCNC(=O)c1cccc2ccc(-c3ccc(-c4ccccc4)cc3)nc12	?	?	-57*	?	-4%
O=C(NC[C@@H]1CCCN2CCCC[C@H]12)c1cnn(-c2nccc(-c3cc4ccccc4o3)n2)c1C1CC1	-3%[9.04 µM]	-8%	nt	nt	nt
Cc1cnc(NC(=O)CCc2ccccc2)s1	16µM*	8.2µM*	10	?	?
COc1ccc(S(=O)(=O)Nc2ccc(Oc3ccsc3C(=O)O)cc2)cc1	-10%	-8%	-2	13%	0%
Cc1[nH]n2c(=O)cc(C(C)(C)C)nc2c1-c1ccccc1	4.6µM*	5.2µM*	34	?	-26%
Cc1cc(OCC(=O)NCc2ccncc2)c2c(C)c(C)c(=O)oc2c1	-12%	?	1	1%	0%
CCOC(=O)OC(C)OC1=C(C(=O)Nc2ccccn2)N(C)S(=O)(=O)c2ccccc21 (centres undefined)	?	2.1µM*	nt	nt	nt
O=C(Nc1ccc(-c2nc3ccccc3o2)c(O)c1)c1cc(-n2cnnc2)ccc1Cl	26µM*	?	-14	?	-26%
O=C(C1CCCO1)N1CCN(c2ccc(F)cc2)CC1 (centres undefined)	-2%	-17%	-13	-9%	-2%
Cc1cc(C)n(-c2ccc(C(=O)NCc3cccs3)cc2)n1	-27%	?	?	21%	7%
O=C(CN1C(=O)/C(=C/c2ccccc2Cl)SC1=S)NC1CCS(=O)(=O)C1 (centres undefined)	-20%	-6%	-8	-5%	-14%
SMILES	DT40 TDP1 CPT	TDP1 cell noCPT	IL1B secr inh	HT1080 IDH1KD tx	HT1080NT lethal
Cc1cnc(-n2ncc(C(=O)NC(C)(C)CO)c2-c2cccs2)nc1-c1ccc(F)cc1	-10%[9.04 µM]	?	nt	nt	nt
O=C(CSc1ccc2nnc(CCNC(=O)c3ccccc3)n2n1)Nc1ccc(F)cc1F	4%	-6%	11	1%	1%
COc1ccc(Cn2c(=O)[nH]c3cc(C(=O)N4CCN(c5ccccc5)CC4)ccc3c2=O)cc1	-8%	?	20	8%	18%
CCCCn1c(N)c(N(CCOC)C(=O)c2cnc(C)cn2)c(=O)[nH]c1=O	6%	7%	7	0%	4%
NS(=O)(=O)c1ccc(CCNC(=O)c2cccc(OC(F)F)c2)cc1	-1%	-16%	0	-8%	-1%
Cc1ccccc1OCC(=O)NCC(c1ccc(Cl)cc1)N1CCOCC1 (centres undefined)	21µM*	16µM*	nt	nt	nt
CC(=O)NC(C)(c1ccccc1)c1nc(/C=C/c2ccccc2)cs1 (centres undefined)	?	16µM*	-15	-14%	-26%
O=C1C=CC(=O)N1CCCCCCN1C(=O)C=CC1=O	1.5µM*	2.1µM*	-98*	?	?
C1CC1Cc1noc(CN2CCN(C3C4CC5CC(C4)CC3C5)CC2)n1 (centres undefined)	-21%	2%	33	19%	14%
COc1cc2c(cc1NC(=O)c1cc(-c3ccncc3)nc3ccc(C)cc13)oc1ccccc12	23µM*	?	4	3%	9%
CCCCC(=NCCc1c(C)[nH]c2ccccc12)C1=C(O)CC(c2ccccc2)CC1=O (centres undefined)	5.8µM*	5.2µM*	?	9.2µM*	?
COC(=O)c1ccc(C(NC(=O)OCc2ccccc2)/C(F)=C/[C@@H](C)C(=O)NCc2ccc(-c3ccccc3)cc2)cc1 (some centres undefined)	16µM*	?	-2	9%	-9%
CC(C)(C)c1ccc(C(=O)NC(Cc2c[nH]c3ccccc23)C(=O)OCC(=O)c2ccc(Br)cc2)cc1 (centres undefined)	-8%	?	nt	nt	nt
O=C(CC1C(=O)NCCN1Cc1cccc(F)c1)NC1CCC1 (centres undefined)	5%	18%	-61*	0%	-6%
COc1ccc(Cn2c(SCc3ccc(C)cc3)nc3cc(OC)c(OC)cc3c2=N)cc1Cl	4.1µM*	2.3µM*	-121*	23µM*	21µM*
COc1cc(/C=C2\SC(=S)N(CCCCC(=O)O)C2=O)ccc1OS(=O)(=O)c1ccc(C)cc1	?	?	-87*	-9%	-2%
CCCC[C@@H](C=O)NC(=O)[C@H](CC(C)C)NC(=O)[C@H](CC(C)C)NC(C)=O	1.3µM*	1.1µM*	nt	nt	nt
CCc1ccc(N2C(=O)N(CC(=O)C(C)(C)C)c3ccccc3S2(=O)=O)cc1	13µM*	21µM*	nt	nt	nt
